Records with an inconclusive call do not appear. Active and inactive are the calls of the source. The call rests on the fitted dose curve.
test: Confirmatory qHTS to identify inhibitors of SARS-CoV-2 cell entry (AID 1645844); details: SARS-CoV-2 pseudotyped particle cell entry, luciferase; series mostly up to 57.2 µM; further: nearly all actives have a fitted effect of over 45% in size
Excerpt: Assay Provider: Wei Zheng, Ph.D.
National Center for Advancing Translational Sciences, National Institute of Health, Rockville, MD.
SARS-CoV-2 spike protein, within the viral envelope, mediates viral attachment and infection of host cells. The SARS-CoV-2 spike protein specifically binds to the host receptor ACE2 (Angiotensin-converting enzyme 2). This interaction promotes endocytosis of the viral particle, additional events lead to viral-host cell membrane fusion and release of the viral contents, allowing viral replication.
While SARS-CoV-2 requires BSL-3 facilities for live virus work, pseudotyped partices (PP) that incorporate SARS-CoV-2 spike proteins without replication elements could facilitate studies on viral entry mechanisms in a BSL-2 setting. This PP cell entry assay could also enable screening of small molecule compound libraries in BSL-2 setting to identify inhibitors of SARS-CoV-2 cell entry.
SEQUENCE No. (e.g., 1, 2, 3, etc.); […] (e.g., Cells, Incubation, Reagent, etc.); VALUE and DESCRIPTION.
1. Cells. Seed 1500 HEK293-ACE2 cells (Expi293F with stable expression of human ACE2) in 2 uL/well media (DMEM, 10% FBS, 1x L-glutamine, 1x Pen/Strep, 1 ug/ml puromycin) in white 1536-well assay plates (Greiner #782073).
2. Incubation. Incubate at 37C with 5% CO2 overnight (~16 h).
3. Compounds. Dispense 23 nL/well compounds in DMSO via pin transfer.
4. Incubation. Incubate for 1 hr at 37C 5% CO2.
5. Reagent. Dispense 2 uL/well of SARS-CoV-2-S pseudotyped particles (PP). [a] PPs are produced with murine leukemia virus pseudotyping). [b] SARS-CoV-2-S is Wuhan-Hu-1 sequence (BEI #NR-52420) with C-terminal 19 amino acid truncation.
6. Centrifugation. […]
7. Incubation. Incubate at for 48 hr at 37C 5% CO2
8. Centrifugation. Remove supernatant with gentle centrifugation using a Blue Washer (BlueCat Bio).
9. Reagent. Dispense 4 uL/well of Bright-Glo Luciferase detection reagent (Promega #E2620).
10. Incubation. Incubate for 5 min at room temperature.
11. Detection. Read luminescence signal (Viewlux plate reader, PerkinElmer). Data was normalized with wells containing SARS-CoV-2-S PP as 100%, and wells containing bald PP (no fusion protein) as 0%.
Potency means the concentration at half of the fitted maximal effect.

Structure (SMILES) | Potency
CCCCCCOC(=O)NC(=N)c1ccc(NCc2nc3cc(C(=O)N(CCC(=O)OCC)c4ccccn4)ccc3n2C)cc1 | 10.8 µM (active)
CCCSS/C(CCO)=C(\C)N(C=O)Cc1cnc(C)nc1N | inactive
CN1CCC(=C2c3ccccc3CCc3sccc32)CC1 | 21.5 µM (active)
C=CC[C@]1(O)CC[C@H]2[C@@H]3CCC4=CC(=O)CCC4=C3C=C[C@@]21C | 15.2 µM (active)
Oc1ccc(Cl)cc1Cc1cc(Cl)ccc1O | 0.0152 µM (active)
CCCCCC(=O)O[C@]1(C(C)=O)CC[C@H]2[C@@H]3CCC4=CC(=O)CC[C@]4(C)[C@H]3CC[C@@]21C | 24.1 µM (active)
CN1CCCCC1CCN1c2ccccc2Sc2ccc(S(C)=O)cc21 (stereo not given) | 1.08 µM (active)
CCOC(=O)C1=C(C)NC(C)=C(C(=O)OCC)C1c1ccccc1/C=C/C(=O)OC(C)(C)C | 0.961 µM (active)
COCCOC(=O)C1=C(C)NC(C)=C(C(=O)OC/C=C/c2ccccc2)C1c1cccc([N+](=O)[O-])c1 (stereo not given) | 24.1 µM (active)
CCCCC(CC)COC(=O)C(C#N)=C(c1ccccc1)c1ccccc1 (stereo not given) | 27.1 µM (active)
O=C(Nc1ccccc1)OCC(CN1CCCCC1)OC(=O)Nc1ccccc1 (stereo not given) | inactive
CCCCCOc1ccccc1/C(=C\SC)n1ccnc1 | 24.1 µM (active)
COC(=O)C1=C(C)NC(C)=C(C(=O)OC(C)(C)CN(C)CCC(c2ccccc2)c2ccccc2)C1c1cccc([N+](=O)[O-])c1 (stereo not given) | 6.07 µM (active)
Clc1ccccc1C(c1ccccc1)(c1ccccc1)n1ccnc1 | 24.1 µM (active)
Oc1c(Cl)cc(Cl)cc1Sc1cc(Cl)cc(Cl)c1O | 2.71 µM (active)
O=c1[nH]c(=O)n([C@H]2C[C@H](O)[C@@H](CO)O2)cc1C(F)(F)F | 0.0857 µM (active)
O=C(CCCN1CCN(c2ccc(F)cc2)CC1)NC1c2ccccc2CSc2ccccc21 (stereo not given) | 1.92 µM (active)
CC(=O)c1ccc2c(c1)N(CCCN1CCC(CCO)CC1)c1ccccc1S2 | 22.4 µM (active)
CCCOc1ccc2nc(NC(=O)OC)[nH]c2c1 | 0.764 µM (active)
CCC(=O)C(CCN(C)C)(c1ccccc1)c1ccccc1 | 12.1 µM (active)
c1ccc2c(c1)Sc1ccccc1N2CC1CN2CCC1CC2 (stereo not given) | 4.82 µM (active)
CN(C)CCCN1c2ccccc2Sc2ccccc21 | 27.1 µM (active)
O[C@@H](COc1cccc2ncccc12)CN1CCN(C2c3ccccc3[C@@H]3[C@H](c4ccccc42)C3(F)F)CC1 (stereo not given in full) | 19.2 µM (active)
CCN(CC)CCOc1ccc(/C(=C(\Cl)c2ccccc2)c2ccccc2)cc1 | 21.5 µM (active)
CN(C(=O)c1c(O)c2ccccc2n(C)c1=O)c1ccccc1 | inactive
COC(=O)[C@H]1[C@H]2C[C@@H]3c4[nH]c5cc(OC)ccc5c4CCN3C[C@H]2C[C@@H](OC(=O)/C=C/c2ccc(O)c(OC)c2)[C@@H]1OC | 30.4 µM (active)
CN(C)CCOC(c1ccccc1)c1ccc(Br)cc1 (stereo not given) | 2.41 µM (active)
CC1=CC(=O)c2ccccc2C1=O | 19.2 µM (active)
CC#C[C@]1(O)CC[C@H]2[C@@H]3C[C@H](C)C4=CC(=O)CC[C@]4(C)[C@H]3CC[C@@]21C | 27.1 µM (active)
O=C1NC2CCCCN2C12CCN(CCCN1c3ccccc3CCc3ccc(Cl)cc31)CC2 (stereo not given) | 15.2 µM (active)

Reference: PubChem BioAssay (NCATS)
